Measured values reported in the supplement of paper PMC6518042.

Tested on: Pectobacterium parmentieri SCC3193
Assay: DuctApe activity index (growth/respiration on compound as sole nutrient source, blank-subtracted) (activity index (0-3)); higher = stronger utilization of the compound, active = 3 or more
Conditions: nutrient role (plate category): phosphate & sulphur
Method: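 Biolog Phenotype Microarray plates PM1, PM2A (carbon), PM3 (nitrogen) and PM4 (phosphorus/sulfur) inoculated with P. parmentieri SCC3193 in M9-C minimal salts medium with Biolog dye A, and read in the OmniLog for 46 h. Each well was tested in triplicate and the experiment was run twice. DuctApe computed a blank-subtracted activity index (AV, 0-3) from the mean curves; growth is positive at AV >= 3 and negative at AV <= 2.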

SMILES | DuctApe activity index
Nc1ncnc2c1ncn2[C@@H]1O[C@H](COP(=O)(O)O)[C@@H](O)[C@H]1O [Adenosine 5`-Monophosphate] | 1 (inactive)
N[C@@H](CS)C(=O)NCC(=O)O | 1 (inactive)
C[C@H](CCC(=O)NCCS(=O)(=O)O)[C@H]1CC[C@H]2[C@@H]3[C@H](O)C[C@@H]4C[C@H](O)CC[C@]4(C)[C@H]3C[C@H](O)[C@]12C [Taurocholic acid] | 2 (inactive)
O=P(O)(O)OP(=O)(O)O [Pyrophosphate] | 1 (inactive)
CSCC[C@@H](N)C(=O)O [D-Methionine] | 2 (inactive)
O=C(O)CP(=O)(O)O [Phosphono Acetic acid] | 0 (inactive)
CSC[C@H](N)C(=O)O [S-Methyl-L-Cysteine] | 1 (inactive)
NC(Cc1ccc(OP(=O)(O)O)cc1)C(=O)O (stereo in doubt) [O-Phospho-D-Tyrosine] | 2 (inactive)
Nc1ncnc2c1ncn2[C@@H]1O[C@H](CO)[C@@H](OP(=O)(O)O)[C@H]1O [Adenosine 3`-Monophosphate] | 2 (inactive)
NC(=O)OP(=O)(O)O [Carbamyl Phosphate] | 1 (inactive)
C[C@@H](OP(=O)(O)O)[C@H](N)C(=O)O [O-Phospho-L-Threonine] | 2 (inactive)
Nc1nc2c(ncn2[C@@H]2O[C@H](CO)[C@@H](OP(=O)(O)O)[C@H]2O)c(=O)[nH]1 [Guanosine 3`-Monophosphate] | 2 (inactive)
NCCS(=O)O [Hypotaurine] | 1 (inactive)
N[C@@H]1[C@@H](O)[C@H](O)[C@@H](COP(=O)(O)O)O[C@@H]1O [D-Glucosamine-6-Phosphate] | 2 (inactive)
Nc1ncnc2c1ncn2[C@@H]1O[C@H](CO)[C@@H](O)[C@H]1OP(=O)(O)O [Adenosine 2`-Monophosphate] | 2 (inactive)
